# Laboratory results published in PubChem BioAssay.
# The source made the active and inactive calls.
# What was measured:
# [1] = E. coli DRC41 culture turbidity changes, primary screen, E. coli filamentation inducer project, strain DRC41, OD650, 48 h (AID 1152);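 also: E. coli MC1000 strain DRC41 lacking acrAB efflux pump and sulA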; details: E. coli DRC41 (acrAB sulA), higher = more signal, called active from +8 up or from −8 down
# [2] = small-molecule binders of probe aLefty1, primary screen, biochemical, small-molecule microarray, 635/667 nm fluorescence (AID 1153); details: higher = more signal;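 also: score merges spot fluorescence with signal-to-noise ratio from the scanned slide images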
# [3] = PSAC antagonists in infected red cells, primary screen, cell-based, P. falciparum Indochina, OD700, 1 h (AID 1154); details: P. falciparum Indochina infected RBC osmotic lysis, higher = more signal, called active from +8 up or from −8 down
# [4] = PSAC antagonists in infected red cells, primary screen, cell-based, P. falciparum Indochina, OD700, 2 h (AID 1155);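 also: lysis reports solute entry through the parasite surface anion channel PSAC; channel blockers reduce lysis of infected cells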; details: P. falciparum Indochina infected erythrocytes, osmotic lysis OD700; higher = more signal, called active from +8 up or from −8 down
# [5] = osmotic lysis modulators in infected erythrocytes, primary screen, PSAC antagonist project, cell-based, P. falciparum Indochina, OD700, 3 h (AID 1156); details: higher = more signal, called active from +8 up or from −8 down
# [6] = PSAC antagonists in infected red cells, primary screen, cell-based, P. falciparum Indochina, OD700, 18 h (AID 1157); details: P. falciparum Indochina infected erythrocytes, osmotic lysis OD700, 18 h; higher = more signal, called active from +8 up or from −8 down
# [7] = modulators of S6 phosphorylation in cells, primary screen, cell-based, A549, cytoblot, luminescence, serum-stimulated (AID 1158); details: A549 phospho-S6 cytoblot, 5 h, higher = more signal;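 also: serum-stimulated A549 lung adenocarcinoma cells; signal is phosphorylated S6 detected by cytoblot immunostaining with HRP secondary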
# [8] = biological target: NADPH oxidase 2 (Homo sapiens) (UniProt P04839); assay: NOX2-dependent H2O2 signal modulators, primary screen, NOX inhibitor project, cell-based, HEK293-NOX2, PMA-stimulated, Amplex Red fluorescence (AID 1159); details: 45 min, higher = more signal, called active from +8 up or from −8 down; also: test concentration not given here
# Chain of NADPH oxidase 2 (Homo sapiens) (P04839 whole entry, looked up): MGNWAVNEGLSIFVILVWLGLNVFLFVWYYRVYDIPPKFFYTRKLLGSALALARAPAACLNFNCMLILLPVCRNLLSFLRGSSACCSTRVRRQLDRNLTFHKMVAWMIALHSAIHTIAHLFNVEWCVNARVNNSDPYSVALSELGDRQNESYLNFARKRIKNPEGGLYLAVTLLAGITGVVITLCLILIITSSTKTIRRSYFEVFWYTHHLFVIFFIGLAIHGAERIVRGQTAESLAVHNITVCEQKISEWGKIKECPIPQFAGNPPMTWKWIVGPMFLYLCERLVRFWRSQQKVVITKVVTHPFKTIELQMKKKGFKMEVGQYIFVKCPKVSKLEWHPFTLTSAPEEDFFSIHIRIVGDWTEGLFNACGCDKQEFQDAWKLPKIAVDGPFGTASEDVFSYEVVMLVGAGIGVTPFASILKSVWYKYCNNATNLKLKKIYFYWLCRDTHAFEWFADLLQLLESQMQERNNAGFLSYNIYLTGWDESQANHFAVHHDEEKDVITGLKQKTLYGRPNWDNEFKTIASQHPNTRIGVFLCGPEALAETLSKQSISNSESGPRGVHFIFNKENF
# [9] = biological target: NADPH oxidase 4 (Homo sapiens) (UniProt Q9NPH5); assay: NOX4-dependent H2O2 signal modulators, primary screen, NOX inhibitor project, cell-based, HEK293-NOX4, tetracycline-induced, Amplex Red fluorescence (AID 1160); details: 45 min, higher = more signal, called active from +8 up or from −8 down
# Chain of NADPH oxidase 4 (Homo sapiens) (Q9NPH5 whole entry, looked up): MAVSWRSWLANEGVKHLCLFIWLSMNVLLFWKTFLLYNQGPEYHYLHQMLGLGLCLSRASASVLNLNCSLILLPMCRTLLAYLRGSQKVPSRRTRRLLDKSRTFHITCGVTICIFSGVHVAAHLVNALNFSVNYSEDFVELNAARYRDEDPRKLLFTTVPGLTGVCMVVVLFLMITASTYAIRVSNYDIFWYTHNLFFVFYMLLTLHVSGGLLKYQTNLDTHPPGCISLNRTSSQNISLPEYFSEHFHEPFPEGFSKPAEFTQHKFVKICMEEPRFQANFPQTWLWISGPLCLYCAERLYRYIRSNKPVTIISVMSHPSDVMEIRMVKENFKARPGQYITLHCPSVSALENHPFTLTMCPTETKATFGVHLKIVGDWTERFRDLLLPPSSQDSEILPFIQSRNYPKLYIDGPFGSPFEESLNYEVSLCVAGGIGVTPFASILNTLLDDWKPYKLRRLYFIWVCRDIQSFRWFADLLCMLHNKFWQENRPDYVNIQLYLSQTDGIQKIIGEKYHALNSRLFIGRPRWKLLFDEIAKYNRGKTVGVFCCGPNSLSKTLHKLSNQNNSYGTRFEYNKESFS
# [10] = biological target: NADPH oxidase 5 (Homo sapiens) (UniProt Q96PH1); assay: NOX5-dependent H2O2 signal modulators, primary screen, NOX inhibitor project, cell-based, HEK293-NOX5, Amplex Red fluorescence (AID 1161); details: HEK293-NOX5, ionomycin, 45 min, higher = more signal
# Chain of NADPH oxidase 5 (Homo sapiens) (Q96PH1 whole entry, looked up): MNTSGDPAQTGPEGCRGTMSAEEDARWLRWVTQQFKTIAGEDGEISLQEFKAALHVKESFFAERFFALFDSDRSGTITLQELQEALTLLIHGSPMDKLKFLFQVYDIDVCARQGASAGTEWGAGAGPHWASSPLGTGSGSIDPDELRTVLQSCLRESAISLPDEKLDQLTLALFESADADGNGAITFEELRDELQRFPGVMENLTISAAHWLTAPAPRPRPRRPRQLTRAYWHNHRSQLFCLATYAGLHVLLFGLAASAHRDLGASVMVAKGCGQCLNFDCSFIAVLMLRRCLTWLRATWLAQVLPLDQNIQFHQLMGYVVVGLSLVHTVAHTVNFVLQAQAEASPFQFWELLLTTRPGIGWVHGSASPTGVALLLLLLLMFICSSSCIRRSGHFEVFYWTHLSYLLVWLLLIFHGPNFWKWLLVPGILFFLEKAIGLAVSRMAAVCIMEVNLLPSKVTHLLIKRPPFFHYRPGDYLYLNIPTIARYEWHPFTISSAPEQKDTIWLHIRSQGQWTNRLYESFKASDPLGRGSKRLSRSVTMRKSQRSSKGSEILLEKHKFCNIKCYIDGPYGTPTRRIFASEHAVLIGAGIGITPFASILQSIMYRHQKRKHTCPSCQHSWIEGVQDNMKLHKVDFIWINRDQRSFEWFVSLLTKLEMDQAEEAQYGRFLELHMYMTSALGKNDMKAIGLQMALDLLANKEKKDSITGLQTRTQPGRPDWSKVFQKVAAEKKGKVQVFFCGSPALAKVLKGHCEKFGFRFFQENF
# [11] = A549 cell viability effects, profiling panel, calcein-AM fluorescence, 48 h, basal (AID 1162); details: higher = more signal; also: test concentration not given here
# [12] = adipocyte viability effects, profiling panel, cell-based, 3T3-L1 adipocytes, calcein-AM fluorescence, 48 h, basal (AID 1163); details: 3T3-L1 adipocytes viability, higher = more signal; also: test concentration not given here
# [13] = HepG2 cell viability effects, profiling panel, calcein-AM fluorescence, 48 h, basal (AID 1164); details: higher = more signal; also: test concentration not given here
# [14] = MM1S cell viability effects, profiling panel, calcein-AM fluorescence, 48 h, basal (AID 1165); details: higher = more signal;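 also: viability of MM1S multiple myeloma cells under basal unstimulated conditions; test concentration not given here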
# [15] = basal RPMI8226 viability, no added stimulus, profiling panel, cell-based, calcein-AM fluorescence, 48 h, PK04 Diversity Set (AID 1166); details: RPMI8226 myeloma viability, higher = more signal;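 also: cells grown under basal conditions without added stimulus; test concentration not given here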
# [16] = basal HepG2 mitochondrial membrane potential changes, profiling panel, cell-based, JC-1 fluorescence, 24 h, 100 nL compound (AID 1167); details: higher = more signal; also: test concentration not given here
# [17] = basal 3T3-L1 adipocyte mitochondrial potential changes, profiling panel, cell-based, JC-1 fluorescence, 3T3-L1 adipocytes, 24 h, 100 nL compound (AID 1168); details: JC-1 mitochondrial fluorescence, higher = more signal, called active from +8 up or from −8 down; also: test concentration not given here
# [18] = basal RPMI8226 mitochondrial membrane potential changes, profiling panel, cell-based, JC-1 fluorescence, 24 h, 100 nL compound (AID 1169); details: RPMI8226 myeloma, JC-1 mitochondrial potential fluorescence, higher = more signal; also: test concentration not given here
# [19] = basal MM1S mitochondrial membrane potential changes, profiling panel, cell-based, JC-1 fluorescence, 24 h, 100 nL compound (AID 1170); details: higher = more signal; also: test concentration not given here
# [20] = A549 lung cancer cell viability effects, profiling panel, resazurin fluorescence, 24 h, PK04 Diversity Set (AID 1171); details: higher = more signal, called active from +8 up or from −8 down; also: test concentration not given here
SMILES,z-score [1],composite z-score [2],z-score [3],z-score [4],z-score [5],z-score [6],z-score [7],z-score [8],z-score [9],z-score [10],z-score [11],z-score [12],z-score [13],z-score [14],z-score [15],z-score [16],z-score [17],z-score [18],z-score [19],z-score [20]
COC(=O)[C@@]1(Cc2ccccc2)[C@H]2c3cc(C(=O)N4CCCC4)n(Cc4nc5ccccc5[nH]4)c3C[C@H]2CN1C(=O)c1ccccc1,-1.31 (inactive),1.06,3.2 (inactive),0.541 (inactive),2.65 (inactive),0.959 (inactive),-0.25,0.311 (inactive),-0.142 (inactive),-3,-0.579,0.887,-0.537,-2.39,-2.19,1.73,-0.807 (inactive),-0.863,-0.81,-0.178 (inactive)
COC(=O)C=C(CC(O)c1cccc(Cl)c1)OC (stereo not given),0.502 (inactive),1.6,19.4 (active),2.27 (inactive),-0.188 (inactive),-0.936 (inactive),0.794,0.0865 (inactive),-0.0239 (inactive),0.219,0.409,0.0036,1.01,0.892,-0.221,0.456,0.705 (inactive),-0.738,-1.36,-0.34 (inactive)
O=C1OCCC/C=C\[C@H]2OC34C=CCN(Cn5nnc6ccccc65)C(=O)[C@H]3N(CCO)C(=O)[C@@H]4C12 (stereo not given in full),1.8 (inactive),0.16,1.55 (inactive),0.299 (inactive),0.292 (inactive),0.335 (inactive),1.64,1.41 (inactive),0.409 (inactive),1.92,0.499,1.02,-0.822,0.971,-0.117,0.31,0.192 (inactive),0.656,-0.345,-0.66 (inactive)
O=C(NCc1ccc(F)cc1)[C@H]1C[C@H]2C(=O)N[C@@H](Cc3ccccc3)C(=O)N2[C@H]1c1ccc(O)cc1,0.132 (inactive),-0.0601,2.64 (inactive),0.591 (inactive),-1.55 (inactive),0.498 (inactive),-0.0688,0.171 (inactive),0.301 (inactive),0.965,0.0416,0.17,0.0329,-0.973,-0.27,1.11,0.672 (inactive),0.736,0.453,0.278 (inactive)
CN1C(=O)C2C=CC(C(O)c3ccc(-c4ccccc4)s3)N(N(c3ccccc3)c3ccccc3)C2C1=O (stereo not given),-0.562 (inactive),0.2,3.38 (inactive),2.19 (inactive),0.977 (inactive),1.32 (inactive),-1.12,1.1 (inactive),0.963 (inactive),-1.15,0.281,-0.905,0.391,-0.616,0.275,0.748,-1.98 (inactive),-1.05,-0.434,-0.434 (inactive)
CC(C)c1ccc(NN2C(C(O)C(c3ccccc3)c3ccccc3)C=CC3C(=O)N(c4ccccc4)C(=O)C32)cc1 (stereo not given),-1.98 (inactive),0.497,0.363 (inactive),1.32 (inactive),0.771 (inactive),0.948 (inactive),-0.582,-1 (inactive),-4.56 (inactive),-4.98,-0.447,-0.306,-0.0211,-0.535,-0.967,-0.988,-0.8 (inactive),-0.107,0.798,-2.05 (inactive)
C#CCN(Cc1ccccc1Br)C(/C=C/c1ccccc1)CO (stereo not given),-0.585 (inactive),-0.226,12.5 (active),2.61 (inactive),-1.31 (inactive),0.696 (inactive),-0.188,0.28 (inactive),-0.157 (inactive),-2.02,-3.65,-0.011,-3.95,-3.26,-4.12,-2.83,0.165 (inactive),-1.2,-1.21,-0.411 (inactive)
[N-]=[N+]=NCc1ccccc1C[C@]1(C(=O)O)N=C(c2ccc(OCCCO)cc2)O[C@H]1c1ccccc1N=[N+]=[N-],0.23 (inactive),0.396,36.3 (active),33.8 (active),4.02 (inactive),10 (active),0.468,-2.14 (inactive),0.705 (inactive),-1.92,-0.882,1.09,-0.826,-2.06,-3.85,-1.93,-0.456 (inactive),-1.05,-0.887,-1.77 (inactive)
COc1ccc([Si](C)(C)[C@H]2[C@H](CC(=O)N3Cc4ccccc4C[C@H]3CO)O[C@@]3(C(=O)N(Cc4ccc(N5CCC5=O)cc4)c4ccccc43)[C@@H]2C)cc1,0.97 (inactive),0.874,6.86 (inactive),1.45 (inactive),1.46 (inactive),1.11 (inactive),0.414,-0.241 (inactive),0.465 (inactive),-1.64,-0.279,0.656,-0.727,-2.32,-3.26,1.67,0.657 (inactive),-1.04,-0.928,-0.0964 (inactive)
